These results are taken from article PMC11062922 (Nature Chemical Biology, 2023).

In one assay the test system is ATM. Details: species or system human, MV4-11 + K-562 + COLO205 + SK-N-BE2 + OVCAR-8. The following applies: read-out: apparent Kd, compound concentrations: 100 nM and 1000 nM (sheet 'Samples'), n = 1.
Another assay has as its system EPHB2. Set-up: species or system human, MV4-11 + K-562 + COLO205 + SK-N-BE2 + OVCAR-8. The following applies: read-out: apparent Kd; compound concentrations: 100 nM and 1000 nM (sheet 'Samples'), CATDS: 5.4073383937865198E-2; n = 1.
Another assay relates to EPHB4. Set-up: species or system human, MV4-11 + K-562 + COLO205 + SK-N-BE2 + OVCAR-8. To be noted: read-out: apparent Kd; compound concentrations: 100 nM and 1000 nM (sheet 'Samples'), CATDS: 6.1726409917068299E-2; n = 1.
For the next assay, the system named is ERCC2. Details: species or system human, MV4-11 + K-562 + COLO205 + SK-N-BE2 + OVCAR-8. The following applies: read-out: apparent Kd; compound concentrations: 100 nM and 1000 nM (sheet 'Samples'), CATDS: 5.5764348636942303E-2; n = 1.
Another assay relates to GAK. Set-up: species or system human, MV4-11 + K-562 + COLO205 + SK-N-BE2 + OVCAR-8. The following applies: read-out: apparent Kd; compound concentrations: 100 nM and 1000 nM (sheet 'Samples'), CATDS: 5.4131734373928597E-2; n = 1.
The test system of the next assay is MAPK11. Set-up: species or system human, MV4-11 + K-562 + COLO205 + SK-N-BE2 + OVCAR-8. To be noted: read-out: apparent Kd; compound concentrations: 100 nM and 1000 nM (sheet 'Samples'), CATDS: 5.3024764927667702E-2; n = 1.
Another assay concerns MAPK9. Set-up: species or system human, MV4-11 + K-562 + COLO205 + SK-N-BE2 + OVCAR-8. To be noted: read-out: apparent Kd; compound concentrations: 100 nM and 1000 nM (sheet 'Samples'), CATDS: 4.8598107075800298E-2; n = 1.
Another assay relates to PIK3CD. Details: species or system human, MV4-11 + K-562 + COLO205 + SK-N-BE2 + OVCAR-8. To be noted: read-out: apparent Kd; compound concentrations: 100 nM and 1000 nM (sheet 'Samples'), CATDS: 0.17871618509773601; n = 1.
In the next assay the test system is PRKAG1. Details: species or system human, MV4-11 + K-562 + COLO205 + SK-N-BE2 + OVCAR-8. The following applies: read-out: apparent Kd; compound concentrations: 100 nM and 1000 nM (sheet 'Samples'), CATDS: 0.16537945718140701; n = 1.
The next assay relates to PRKCQ. Set-up: species or system human, MV4-11 + K-562 + COLO205 + SK-N-BE2 + OVCAR-8. The following applies: read-out: apparent Kd; compound concentrations: 100 nM and 1000 nM (sheet 'Samples'), CATDS: 0.173893551056024; n = 1.
The subject of the next assay is RPS6KA6. Set-up: species or system human, MV4-11 + K-562 + COLO205 + SK-N-BE2 + OVCAR-8. To be noted: read-out: apparent Kd; compound concentrations: 100 nM and 1000 nM (sheet 'Samples'), CATDS: 5.8254455151346002E-2; n = 1.
The subject of another assay is SRC. Details: species or system human, MV4-11 + K-562 + COLO205 + SK-N-BE2 + OVCAR-8. To be noted: read-out: apparent Kd; compound concentrations: 100 nM and 1000 nM (sheet 'Samples'), CATDS: 5.8386134416648999E-2; n = 1.
The next assay concerns TNK1. Details: species or system human, MV4-11 + K-562 + COLO205 + SK-N-BE2 + OVCAR-8. To be noted: read-out: apparent Kd; compound concentrations: 100 nM and 1000 nM (sheet 'Samples'), CATDS: 8.7272147556640506E-2; n = 1.
The test system of the next assay is TNK2. Set-up: species or system human, MV4-11 + K-562 + COLO205 + SK-N-BE2 + OVCAR-8. The following applies: read-out: apparent Kd; compound concentrations: 100 nM and 1000 nM (sheet 'Samples'), CATDS: 6.9926040964812697E-2; n = 1.
The test system of another assay is CDC7. Set-up: species or system human, MV4-11 + K-562 + COLO205 + SK-N-BE2 + OVCAR-8. To be noted: read-out: apparent Kd; compound concentrations: 100 nM and 1000 nM (sheet 'Samples'), CATDS: 6.3073958864856297E-2; n = 1.
The test system of another assay is CDK16. Details: species or system human, MV4-11 + K-562 + COLO205 + SK-N-BE2 + OVCAR-8. The following applies: read-out: apparent Kd; compound concentrations: 100 nM and 1000 nM (sheet 'Samples'), CATDS: 0.118346075913056; n = 1.
In a further assay the test system is CDK2. Details: species or system human, MV4-11 + K-562 + COLO205 + SK-N-BE2 + OVCAR-8. The following applies: read-out: apparent Kd; compound concentrations: 100 nM and 1000 nM (sheet 'Samples'), CATDS: 0.141708067448752; n = 1.
A further assay deals with CDKL5. Set-up: species or system human, MV4-11 + K-562 + COLO205 + SK-N-BE2 + OVCAR-8. The following applies: read-out: apparent Kd; compound concentrations: 100 nM and 1000 nM (sheet 'Samples'), CATDS: 6.5208173112241197E-2; n = 1.
For the next assay, the system named is CLK2. Set-up: species or system human, MV4-11 + K-562 + COLO205 + SK-N-BE2 + OVCAR-8. The following applies: read-out: apparent Kd; compound concentrations: 100 nM and 1000 nM (sheet 'Samples'), CATDS: 8.0907286547203805E-2; n = 1.
The test system of another assay is CLK4. Details: species or system human, MV4-11 + K-562 + COLO205 + SK-N-BE2 + OVCAR-8. The following applies: read-out: apparent Kd; compound concentrations: 100 nM and 1000 nM (sheet 'Samples'), CATDS: 8.1638299421732605E-2; n = 1.
A further assay has as its system CSNK2A1;CSNK2A3. Set-up: species or system human, MV4-11 + K-562 + COLO205 + SK-N-BE2 + OVCAR-8. The following applies: read-out: apparent Kd, n = 1.
A further assay relates to CSNK2A2. Set-up: species or system human, MV4-11 + K-562 + COLO205 + SK-N-BE2 + OVCAR-8. To be noted: read-out: apparent Kd, n = 1.
For another assay, the system named is GSK3A. Set-up: species or system human, MV4-11 + K-562 + COLO205 + SK-N-BE2 + OVCAR-8. The following applies: read-out: apparent Kd; compound concentrations: 100 nM and 1000 nM (sheet 'Samples'), CATDS: 7.3699312386452706E-2; n = 1.
For a further assay, the system named is GSK3B. Details: species or system human, MV4-11 + K-562 + COLO205 + SK-N-BE2 + OVCAR-8. The following applies: read-out: apparent Kd; compound concentrations: 100 nM and 1000 nM (sheet 'Samples'), CATDS: 7.1527025569737807E-2; n = 1.
Another assay concerns ICK. Details: species or system human, MV4-11 + K-562 + COLO205 + SK-N-BE2 + OVCAR-8. To be noted: read-out: apparent Kd; compound concentrations: 100 nM and 1000 nM (sheet 'Samples'), CATDS: 7.9134779366863195E-2; n = 1.
The test system of the next assay is AKT3. Details: species or system human, MV4-11 + K-562 + COLO205 + SK-N-BE2 + OVCAR-8. To be noted: read-out: apparent Kd; compound concentrations:100 nM and 1000 nM (sheet 'Samples'); n = 1.
The subject of a further assay is AURKB. Set-up: species or system human, MV4-11 + K-562 + COLO205 + SK-N-BE2 + OVCAR-8. To be noted: read-out: apparent Kd; compound concentrations:100 nM and 1000 nM (sheet 'Samples'); n = 1.
A further assay deals with BMP2K. Set-up: species or system human, MV4-11 + K-562 + COLO205 + SK-N-BE2 + OVCAR-8. The following applies: read-out: apparent Kd; compound concentrations:100 nM and 1000 nM (sheet 'Samples'); n = 1.
The next assay deals with JAK1. Details: species or system human, MV4-11 + K-562 + COLO205 + SK-N-BE2 + OVCAR-8. To be noted: read-out: apparent Kd; compound concentrations:100 nM and 1000 nM (sheet 'Samples'); n = 1.
The target in the next assay is Q6ZSR9 (human, UniProt Q6ZSR9). Details: species or system MV4-11 + K-562 + COLO205 + SK-N-BE2 + OVCAR-8. The following applies: read-out: apparent Kd; compound concentrations:100 nM and 1000 nM (sheet 'Samples'); n = 1.
Q6ZSR9, sequence (Q6ZSR9 whole entry, looked up): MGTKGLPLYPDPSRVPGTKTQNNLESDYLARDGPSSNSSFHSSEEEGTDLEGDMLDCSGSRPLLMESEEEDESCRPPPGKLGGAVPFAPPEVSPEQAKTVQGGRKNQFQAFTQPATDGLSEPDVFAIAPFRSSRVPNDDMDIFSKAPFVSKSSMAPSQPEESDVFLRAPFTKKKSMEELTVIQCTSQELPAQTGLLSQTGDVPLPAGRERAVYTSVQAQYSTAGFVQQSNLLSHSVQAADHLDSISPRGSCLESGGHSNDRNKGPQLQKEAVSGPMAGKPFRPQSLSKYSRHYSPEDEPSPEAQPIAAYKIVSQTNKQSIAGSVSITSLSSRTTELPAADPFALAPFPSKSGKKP
The mark [1] stands for this setting: compound concentrations:100 nM and 1000 nM (sheet 'Samples').

Where two headings read alike, the source gives them in different places.

For `CC(C)(O)CCc1cccc(C(=O)c2cnn(-c3ccc(F)cc3)c2N)c1` [RO3200935-000], the potency estimated from few doses in the assay on ATM (CATDS: 0.124711216224064) was 182 nM; with EPHB2, 1310 nM; in the assay on EPHB4 it was 862 nM; in the assay on ERCC2 it was 1180 nM; in the assay on GAK, 1300 nM; with MAPK11, 1400 nM. The potency estimated from few doses with MAPK9 is 1970 nM; in the assay with PIK3CD, 101 nM; with PRKAG1 it was 114 nM; in the assay on PRKCQ it was 105 nM; with RPS6KA6, 1020 nM; in the assay on SRC, 1020 nM. Besides, the potency estimated from few doses in the assay with TNK1 is 366 nM; with TNK2, 615 nM.

With `NS(=O)(=O)c1ccc(N/N=C2\C(=O)Nc3ccc(C(=O)NCCCn4ccnc4)cc32)cc1` [GW290597X], the potency estimated from few doses is 232 nM in the assay with ATM (CATDS: 0.20887249405767599); 2220 nM in the assay with CDC7; 550 nM in the assay with CDK16; 409 nM in the assay with CDK2; 2010 nM in the assay with CDKL5; 1150 nM in the assay on CLK2. Further, the potency estimated from few doses in the assay on CLK4 was 1130 nM; with CSNK2A1;CSNK2A3 (compound concentrations: 100 nM and 1000 nM (sheet 'Samples'), CATDS: 6.6778954653333403E-2), 1870 nM; with CSNK2A2 (compound concentrations: 100 nM and 1000 nM (sheet 'Samples'), CATDS: 7.8455201722788401E-2), 1240 nM; with GSK3A, 1440 nM; in the assay on GSK3B it was 1550 nM; in the assay on ICK, 1210 nM.

Regarding `NC(=O)Nc1sc(-c2ccc(F)cc2)cc1C(N)=O` [GW789449X], the potency estimated from few doses in the assay on AKT3 is 1830 nM; in the assay with AURKB, 1310 nM; in the assay on BMP2K it was 1260 nM; in the assay with CSNK2A1;CSNK2A3 (setting [1]) it was 1730 nM; in the assay with CSNK2A2 (setting [1]), 1130 nM; in the assay with JAK1 it was 711 nM. Besides, the potency estimated from few doses with Q6ZSR9 was 1370 nM.
